# Source: PubChem BioAssay
# Several values for one entry are separate records, joined by “and”; a condition that tells them apart may be missing. Identical values can stand only once. For some assays here: Results with a measured potency or affinity are listed apart. Activity calls are given as the source filed them. Unless noted, no rule for the calls is given here.
# Assays:
# [1] = polyglutamine-triggered caspase-3 activation inhibitors, cell-based (AID 1583); conditions: polyglutamine-induced caspase-3 activation, cell assay; stronger effect = higher value;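 tested at 10 µM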
# [2] = suppressors of polyQ aggregation in yeast, 75Q-TubU reporter (AID 1593); conditions: Yeast 75Q polyglutamine aggregation reporter
# [3] = rescue of polyQ-huntingtin neuronal dysfunction in worms, whole organism, C. elegans mechanosensory neurons, N-terminal huntingtin (AID 1599); conditions: touch response, stronger effect = higher value
# [4] = inhibitors of mitochondrial cytochrome c release, biochemical, purified mitochondria (AID 1603); conditions: stronger effect = lower value;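 also: mouse liver mitochondria challenged with calcium chloride; signal normalized to the plate average as 100%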
# [5] = inhibitors of polyQ protein aggregation (AID 1604); conditions: polyglutamine-induced protein aggregation inhibition assay; stronger effect = higher value; tested at 2.5 µM
# [6] = enhancers of glutamate uptake in motor neurons, MN-1 cell line (AID 1612); conditions: MN-1 motor neuron cells, stronger effect = higher value;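 also: tested at 1 µM final; 0% = mean of DMSO vehicle wells on each plate; positive means more glutamate uptake than control and negative means less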
# [7] = suppressors of polyglutamine aggregation in yeast, 75Q-TubH (AID 1616); conditions: S. cerevisiae 75Q-TubH polyglutamine aggregation suppression; stronger effect = higher value
# [8] = tested on: Hepatitis C virus NS3 helicase; assay: HCV NS3 helicase inhibitors, primary screen, biochemical, fluorescence polarization, NIH Clinical Collection (AID 743270); conditions: NS3 helicase binding to Cy5-dT15 DNA, stronger effect = higher value, concentration not given here
# [9] = target: Single-stranded DNA-binding protein (Escherichia coli (strain K12)) (UniProt P0AGE0); assay: E. coli SSB displacement from DNA, counter-screen for HCV NS3 helicase inhibitor project, biochemical, fluorescence polarization, NIH Clinical Collection (AID 743271; in the data active = inhibition above about 28%); conditions: stronger effect = higher value, concentration not given here
# [10] = fluorescence interference in NS3h assay format, artefact control for HCV NS3 helicase inhibitor project, biochemical, NIH Clinical Collection (AID 743272); conditions: fluorescence interference counterscreen, stronger effect = lower value;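 also: HCV NS3 helicase with a Cy5 labelled single stranded DNA probe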
# [11] = modulation of C. elegans fzo-1 (AID 1259413);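 also: fzo-1 mutant C. elegans worms in liquid wells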; conditions: C. elegans fzo-1 modulator screen, mean read-out; stronger effect = higher value
# [12] = phospholipid biosynthesis inhibitors in animal cells, primary screen, cell-based, LOPAC library, screen 4 (AID 1347384); conditions: phospholipid biosynthesis inhibition screen, at 10 µM
# [13] = HTB85 osteosarcoma cell growth inhibition, synergistic combos for chromothripsis tumors, BGB or cisplatin IC20 combos (AID 1671453; in the data active = inhibition above about 80%;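 also: cells exposed for 96 hours before readout; 0% = vehicle DMSO and 100% = high DMSO killing control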); conditions: HTB85 osteosarcoma cells, drug combinations, stronger effect = higher value
# [14] = MDA-MB-436 breast carcinoma cell growth inhibition, synergistic combos for chromothripsis tumors, BGB or cisplatin combos (AID 1671458); conditions: MDA-MB-436 breast carcinoma growth inhibition, drug combinations, stronger effect = higher value;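 also: cells exposed for 96 hours; 0% = vehicle DMSO and 100% = killing by high DMSO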
# [15] = growth inhibition of BT084 medulloblastoma cells, cell-based, ICGC_MB145, cisplatin and BGB IC40 combos (AID 1671461; in the data active = inhibition above about 80%;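 also: cells exposed to drugs for 96 hours; 0% = vehicle DMSO and 100% = high DMSO full killing control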); conditions: drug combinations, stronger effect = higher value
# [16] = growth inhibition of RCMB18 medulloblastoma cells, cell-based, cisplatin and BGB IC40 combos (AID 1671462; in the data active = inhibition above about 80%;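 also: cells exposed to compound for four days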); conditions: stronger effect = higher value
# [17] = growth inhibition of CRL1545 osteosarcoma cells, cell-based, cisplatin and BGB IC20 combos (AID 1671464; in the data active = inhibition above about 80%;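 also: cells exposed to compound for 96 hours before readout; 0% = vehicle DMSO and 100% = high DMSO killing control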); conditions: stronger effect = higher value
# [18] = circadian clock period modulators, cell-based, LOPAC library, luminescence reporter (AID 2774); conditions: circadian reporter cells, at 7 µM, actives lie on both sides;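 also: values are relative to mean of DMSO wells on each plate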
# [19] = tested on: Hepatitis C virus NS3 helicase; assay: HCV NS3 helicase inhibitors, primary screen, biochemical, fluorescence polarization, LOPAC1280 library (AID 687035; in the data active = inhibition above about 37%); conditions: Purified HCV NS3 helicase, Cy5-dT15 ssDNA binding fluorescence polarization; stronger effect = higher value; concentration not given here
# [20] = Cy5 fluorescence quenching or enhancement artefacts, artefact control for HCV NS3 helicase inhibitor project, biochemical, LOPAC1280 (AID 687037); conditions: Cy5-DNA-NS3h complex fluorescence interference counterscreen
# [21] = measured here: with BGB IC20, at 0.5 µM
# [22] = measured here: with BGB IC20, at 5 µM
# [23] = measured here: with cisplatin IC20, at 0.5 µM
# [24] = measured here: with cisplatin IC20, at 5 µM
# [25] = measured here: BGB combination, at 0.5 µM
# [26] = measured here: BGB combination, at 5 µM
# [27] = measured here: cisplatin combination, at 0.5 µM
# [28] = measured here: cisplatin combination, at 5 µM
# [29] = cisplatin combination, at 0.5 µM
# [30] = measured here: BGB IC40 combination 0.05 uM, at 0.05 µM
compound,measurement,setting,value
CCn1cc(C(=O)O)c(=O)c2ccc(C)nc21,inhibition,[1],1.35%
same,score,[2],0.74
same,rescue above control,[3],-12.9
same,cytochrome c release ratio,[4],0.84
same,inhibition of aggregation,[5],54.5%
same,glutamate uptake change,[6],-15.5%
same,aggregation suppression score,[7],0.277
same,inhibition,[8],-0.45% (inactive)
same,inhibition,[9],-2.76% (inactive)
same,fluorescence ratio,[10],0.97 (inactive)
same,mean signal,[11],268 (inactive)
same,outcome,[12],inactive
same,inhibition,[13]; at 0.5 µM,-2.77% (inactive) and -11% (inactive)
same,inhibition,[13]; [21],-12.2% and -35.2%
same,inhibition,[13]; [22],-14.2% and -15.8%
same,inhibition,[13]; [23],-1.63% and -0.143%
same,inhibition,[13]; [24],17.1% and -0.249%
same,inhibition,"[13]; single agent, at 5 µM",22.3% and -3.38%
same,inhibition,[14]; at 0.5 µM,-9.6% (inactive) and -19.2% (inactive)
same,inhibition,[14]; [25],-10.5% and -16.3%
same,inhibition,[14]; [26],-0.497% and -4.71%
same,inhibition,[14]; [27],-19.6% and -33.6%
same,inhibition,[14]; [28],-0.491% and -16.4%
same,inhibition,[15]; at 0.5 µM,-9.05% (inactive) and -29.1% (inactive)
same,inhibition,[15]; [29],-8.44% and -23.5%
same,inhibition,"[15]; cisplatin combination, at 5 µM",-55.2% and -59.3%
same,inhibition,[15]; [30],10.8% and -9.88%
same,inhibition,"[15]; single agent, at 5 µM",-16.7% and -23%
same,inhibition,[16]; at 0.5 µM,1.01% (inactive) and -9.08% (inactive)
same,inhibition,"[16]; cisplatin combo, at 5 µM",0.823% and 3.11%
same,inhibition,"[16]; measured here: BGB IC40 combination, at 0.05 µM",11.9% and -0.784%
same,inhibition,"[16]; measured here: combination with cisplatin, at 0.5 µM",-11.3% and -2.66%
same,inhibition,"[16]; single agent, at 5 µM",-12.4% and -29.6%
same,inhibition,[17]; at 0.5 µM,-14.9% (inactive) and -26.1% (inactive)
same,inhibition,"[17]; measured here: with BGB IC20 combination, at 0.5 µM",-12.1% and -5.6%
same,inhibition,"[17]; measured here: with cisplatin IC20 combination, at 0.5 µM",-16.3% and -36.4%
same,inhibition,"[17]; single agent, at 0.05 µM",-17.6% and 10%
same,inhibition,"[17]; single agent, at 5 µM",0.11% and -3.86%
CC(C)(C)NCC(O)c1ccc(O)c(CO)c1 (stereo not given),inhibition,[1],-4.84%
same,score,[2],1.14
same,rescue above control,[3],0.08
same,cytochrome c release ratio,[4],3.64
same,inhibition of aggregation,[5],25%
same,glutamate uptake change,[6],-8.12%
same,aggregation suppression score,[7],0.989
same,period change,[18],-0.055 hour (inactive) and -0.15 hour (inactive)
same,inhibition,[19],0% (inactive)
same,fluorescence ratio (interference),[20],1 (inactive)
same,inhibition,[8],-1.19% (inactive)
same,inhibition,[9],2.98% (inactive)
same,fluorescence ratio,[10],0.94 (inactive)
same,mean signal,[11],230 (inactive)
same,outcome,[12],inactive
CN/C(=C\[N+](=O)[O-])NCCSCc1ccc(CN(C)C)o1,inhibition,[1],6.1%
same,score,[2],1.61
same,rescue above control,[3],-10.5
same,cytochrome c release ratio,[4],0.8
same,inhibition of aggregation,[5],71.9%
same,glutamate uptake change,[6],-10.5%
same,aggregation suppression score,[7],1.66
same,period change,[18],0.16 h (inactive)
same,inhibition,[19],-3% (inactive)
same,fluorescence ratio (interference),[20],0.9 (inactive)
same,inhibition,[8],0.45% (inactive)
same,inhibition,[9],6.39% (inactive)
same,fluorescence ratio,[10],0.89 (inactive)
same,mean signal,[11],267 (inactive)
same,outcome,[12],inactive
CC12CCC(CC1)C(C)(C)O2,inhibition,[1],20.8%
same,score,[2],1.26
same,rescue above control,[3],2.25
same,cytochrome c release ratio,[4],0.96
same,inhibition of aggregation,[5],71.8%
same,glutamate uptake change,[6],-6.04%
same,aggregation suppression score,[7],1.21
COCCCOc1ccnc(CS(=O)c2nc3ccccc3[nH]2)c1C (stereo not given),inhibition,[8],-6.33% (inactive)
same,inhibition,[9],0.39% (inactive)
same,fluorescence ratio,[10],0.94 (inactive)
same,mean signal,[11],232 (inactive)
COc1ccc2cc([C@H](C)C(=O)O)ccc2c1,inhibition,[1],-27.8%
same,score,[2],0.32
same,rescue above control,[3],-11.2
same,cytochrome c release ratio,[4],0.95
same,inhibition of aggregation,[5],74%
same,glutamate uptake change,[6],6.08%
same,aggregation suppression score,[7],0.196
same,period change,[18],-0.095 h (inactive)
same,inhibition,[19],-6% (inactive)
same,fluorescence ratio (interference),[20],1 (inactive)
same,mean signal,[11],264 (inactive)
same,outcome,[12],inactive
O=C1CN(/N=C/c2ccc([N+](=O)[O-])o2)C(=O)N1,inhibition,[1],27%
same,score,[2],0.72
same,rescue above control,[3],4.47
same,cytochrome c release ratio,[4],0.76
same,inhibition of aggregation,[5],41.5%
same,glutamate uptake change,[6],23.4%
same,aggregation suppression score,[7],0.814
same,mean signal,[11],245 (inactive)
CN(C)C(=O)C(CCN1CCC(O)(c2ccc(Cl)cc2)CC1)(c1ccccc1)c1ccccc1,inhibition,[1],18.5%
same,score,[2],1.94
same,rescue above control,[3],1.56
same,cytochrome c release ratio,[4],0.99
same,inhibition of aggregation,[5],7.94%
same,glutamate uptake change,[6],44.5%
same,aggregation suppression score,[7],1.13
same,period change,[18],-0.235 h (inactive)
same,inhibition,[19],-4% (inactive)
same,fluorescence ratio (interference),[20],1 (inactive)
same,inhibition,[8],-6.82% (inactive)
same,inhibition,[9],-5.05% (inactive)
same,fluorescence ratio,[10],1.01 (inactive)
same,mean signal,[11],201 (inactive)
same,outcome,[12],inactive
COc1c2occc2cc2ccc(=O)oc12,inhibition,[1],18.6%
same,score,[2],0.85
same,rescue above control,[3],6.17
same,cytochrome c release ratio,[4],2.13
same,inhibition of aggregation,[5],72.4%
same,glutamate uptake change,[6],-3.48%
same,aggregation suppression score,[7],0.937
same,inhibition,[8],-3.18% (inactive)
same,inhibition,[9],-5.05% (inactive)
same,fluorescence ratio,[10],1.02 (inactive)
same,mean signal,[11],248 (inactive)
Oc1ccc(O)cc1,period change,[18],-0.06 h (inactive)
same,inhibition,[19],0% (inactive)
same,fluorescence ratio (interference),[20],1.1 (inactive)
same,outcome,[12],inactive
CCCC(=O)Nc1ccc(OCC(O)CNC(C)C)c(C(C)=O)c1 (stereo not given),inhibition,[1],-2.9%
same,score,[2],1.34
same,rescue above control,[3],-8.24
same,cytochrome c release ratio,[4],0.94
same,inhibition of aggregation,[5],0%
same,glutamate uptake change,[6],-19.3%
same,aggregation suppression score,[7],1.28
same,inhibition,[8],-3.18% (inactive)
same,inhibition,[9],-5.82% (inactive)
same,fluorescence ratio,[10],1.03 (inactive)
same,mean signal,[11],238 (inactive)
CCCC(CCC)C(=O)O,inhibition,[1],28.5%
same,score,[2],1.39
same,rescue above control,[3],2.58
same,cytochrome c release ratio,[4],0.86
same,inhibition of aggregation,[5],40.9%
same,glutamate uptake change,[6],-8.08%
same,aggregation suppression score,[7],0.716
same,period change,[18],0.1 h (inactive)
same,inhibition,[19],0% (inactive)
same,fluorescence ratio (interference),[20],1 (inactive)
same,inhibition,[8],-1.36% (inactive)
same,inhibition,[9],-1.24% (inactive)
same,fluorescence ratio,[10],0.99 (inactive)
same,mean signal,[11],274 (inactive)
same,outcome,[12],inactive
same,inhibition,[13]; at 0.5 µM,-8.02% (inactive) and 3.4% (inactive)
same,inhibition,[13]; [21],-18.9% and -3.5%
same,inhibition,[13]; [22],53.9% and 3.4%
same,inhibition,[13]; [23],-4.12% and 2.48%
same,inhibition,[13]; [24],-47.8% and -2.5%
same,inhibition,"[13]; single agent, at 5 µM",-17.1% and 13.4%
same,inhibition,[14]; at 0.5 µM,-30.4% (inactive) and 1.93% (inactive)
same,inhibition,[14]; [25],-29.6% and 4.62%
same,inhibition,[14]; [26],-20.8% and 1.95%
same,inhibition,[14]; [27],-40.6% and 3.21%
same,inhibition,[14]; [28],-25.9% and 1.52%
same,inhibition,[15]; at 0.5 µM,-33.9% (inactive) and -3.36% (inactive)
same,inhibition,[15]; [29],-10.5% and -11.6%
same,inhibition,"[15]; cisplatin combination, at 5 µM",-5.4% and -1.37%
same,inhibition,[15]; [30],-20.5% and -59.5%
